# Source: PubChem BioAssay (EPA / NIEHS)
# Inconclusive results are not listed. The source made the active and inactive calls. The calls were made as follows, unless noted: active = hit-call score of the fitted dose curve at least 0.9, where 1 is the maximum; inconclusive = response in the unintended direction; inactive = score below 0.9.
# Assays:
# [1] = biological target: human Peroxisome Proliferator-activated Receptor delta (PPARd), PPARD (gene 5467) (UniProt Q03181); test: ATG_PPARd_TRANS: Attagene TRANS-FACTORIAL HepG2 Assay for human Peroxisome Proliferator-activated Receptor delta (PPARd) (AID 2283002)
# Sequence of human Peroxisome Proliferator-activated Receptor delta (PPARd), PPARD (gene 5467) (Q03181 whole entry, looked up, the tested form may be a part): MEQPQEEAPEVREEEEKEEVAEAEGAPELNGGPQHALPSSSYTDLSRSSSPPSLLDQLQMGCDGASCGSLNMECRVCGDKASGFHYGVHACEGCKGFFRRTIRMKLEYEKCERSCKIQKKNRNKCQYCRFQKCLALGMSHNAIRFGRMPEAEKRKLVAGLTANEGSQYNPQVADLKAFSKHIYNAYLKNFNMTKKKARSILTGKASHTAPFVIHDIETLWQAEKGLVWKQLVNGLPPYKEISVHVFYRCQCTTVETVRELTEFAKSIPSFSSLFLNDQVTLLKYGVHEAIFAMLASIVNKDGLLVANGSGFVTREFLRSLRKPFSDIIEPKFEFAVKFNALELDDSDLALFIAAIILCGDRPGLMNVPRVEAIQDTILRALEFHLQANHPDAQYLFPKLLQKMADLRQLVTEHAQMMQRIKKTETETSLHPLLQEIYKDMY
# Summary of the method: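 Transient HepG2 transfection (multiple GAL4-UAS RTUs, chimeric receptor-Gal4); 24 h dosing; total RNA → oligo(dT) RT → PCR → 6-FAM primer extension → HpaI cut → CE. Positive direction vs DMSO.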
# [2] = read-out: Intercellular Adhesion Molecule 1 (ICAM1), ICAM1 (gene 3383); test: BSK_3C_ICAM1: BioMAP Diversity Plus: 3C Assay for Intercellular Adhesion Molecule 1 (ICAM1) Biomarker Activity (AID 2283003; active = hit-call score of the fitted dose curve at least 0.9, where 1 is the maximum; inactive = score below 0.9); conditions: primary human endothelial cells (HUVEC); actives raise or lower the signal
# Summary of the method: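 Chemicals are dosed onto primary human umbilical vein endothelium (3C system). After 24 h, ICAM-1 is measured by ELISA, and responses are fitted bidirectionally relative to DMSO.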
# [3] = BSK_3C_Proliferation: Cell Proliferation Assessment in the BioMAP Diversity Plus: 3C Assay (AID 2283006; active = hit-call score of the fitted dose curve at least 0.9, where 1 is the maximum; inactive = score below 0.9;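 as to AC50: potency may reflect either rise or fall in cell number versus DMSO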); conditions: primary human endothelial cells (HUVEC)
# Summary of the method: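 Cells (human umbilical vein endothelial, sub-confluent) receive test chemical; after 48 h they are fixed in 10% trichloroacetic acid, stained with 0.1% SRB and read at 560 nm. Activity is referenced to DMSO, fitting increases and decreases.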
# [4] = biological target: Nuclear receptor subfamily 1 group I member 2 (Homo sapiens) (UniProt O75469); test: ATG_PXR_TRANS: Attagene TRANS-FACTORIAL HepG2 Assay for human Pregnane X Receptor (PXR) (AID 2283008)
# Sequence of Nuclear receptor subfamily 1 group I member 2 (Homo sapiens) (O75469 whole entry, looked up, the tested form may be a part): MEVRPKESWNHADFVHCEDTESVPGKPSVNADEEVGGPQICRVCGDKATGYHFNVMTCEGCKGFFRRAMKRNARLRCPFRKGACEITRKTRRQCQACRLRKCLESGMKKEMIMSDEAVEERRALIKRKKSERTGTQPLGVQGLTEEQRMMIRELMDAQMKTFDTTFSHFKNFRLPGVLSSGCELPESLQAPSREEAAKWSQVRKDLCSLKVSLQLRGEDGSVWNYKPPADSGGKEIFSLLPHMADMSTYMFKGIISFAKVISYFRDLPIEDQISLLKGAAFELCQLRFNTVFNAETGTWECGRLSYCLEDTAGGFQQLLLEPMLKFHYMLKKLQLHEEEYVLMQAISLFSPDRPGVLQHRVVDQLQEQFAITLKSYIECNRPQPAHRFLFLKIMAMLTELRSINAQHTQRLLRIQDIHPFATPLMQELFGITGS
# Summary of the method: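 Multiplexed TRANS reporter panel in HepG2; this component tracks PXR-Gal4-driven reporter mRNA after 24 h dosing, measured by RT-PCR with capillary electrophoresis fluorescence, fitted against DMSO.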
# [5] = biological target: human RAR-related Orphan Receptor gamma (RORg), RORC (gene 6097) (UniProt P51449); test: ATG_RORg_TRANS: Attagene TRANS-FACTORIAL HepG2 Assay for human RAR-related Orphan Receptor gamma (RORg) (AID 2283011)
# Sequence of human RAR-related Orphan Receptor gamma (RORg), RORC (gene 6097) (P51449 whole entry, looked up, the tested form may be a part): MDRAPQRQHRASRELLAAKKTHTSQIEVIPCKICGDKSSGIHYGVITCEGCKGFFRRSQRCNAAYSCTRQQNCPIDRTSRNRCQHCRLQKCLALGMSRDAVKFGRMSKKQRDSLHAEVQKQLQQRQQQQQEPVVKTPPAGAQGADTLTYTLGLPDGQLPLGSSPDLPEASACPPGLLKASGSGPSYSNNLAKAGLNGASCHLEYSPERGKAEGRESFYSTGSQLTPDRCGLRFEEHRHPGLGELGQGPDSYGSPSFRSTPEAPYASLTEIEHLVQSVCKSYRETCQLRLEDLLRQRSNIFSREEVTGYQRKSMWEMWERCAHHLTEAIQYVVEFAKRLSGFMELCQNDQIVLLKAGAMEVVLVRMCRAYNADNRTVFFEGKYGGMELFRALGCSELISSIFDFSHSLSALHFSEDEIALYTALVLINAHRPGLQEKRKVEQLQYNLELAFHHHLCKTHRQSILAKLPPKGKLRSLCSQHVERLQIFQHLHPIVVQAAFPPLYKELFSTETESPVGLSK
# Summary of the method: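 Readout: reporter transcript induction (RT-PCR, fluorescent primer extension, capillary electrophoresis) after 24 h compound exposure of transiently transfected HepG2 cells carrying a RORg-Gal4 chimera and GAL4-UAS reporters; DMSO served as baseline, with increasing signal fitted.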
# [6] = biological target: Retinoic acid receptor alpha (Homo sapiens) (UniProt P10276); test: ATG_RARa_TRANS: Attagene TRANS-FACTORIAL HepG2 Assay for human Retinoic Acid Receptor alpha (RARa) (AID 2283005)
# Sequence of Retinoic acid receptor alpha (Homo sapiens) (P10276 whole entry, looked up, the tested form may be a part): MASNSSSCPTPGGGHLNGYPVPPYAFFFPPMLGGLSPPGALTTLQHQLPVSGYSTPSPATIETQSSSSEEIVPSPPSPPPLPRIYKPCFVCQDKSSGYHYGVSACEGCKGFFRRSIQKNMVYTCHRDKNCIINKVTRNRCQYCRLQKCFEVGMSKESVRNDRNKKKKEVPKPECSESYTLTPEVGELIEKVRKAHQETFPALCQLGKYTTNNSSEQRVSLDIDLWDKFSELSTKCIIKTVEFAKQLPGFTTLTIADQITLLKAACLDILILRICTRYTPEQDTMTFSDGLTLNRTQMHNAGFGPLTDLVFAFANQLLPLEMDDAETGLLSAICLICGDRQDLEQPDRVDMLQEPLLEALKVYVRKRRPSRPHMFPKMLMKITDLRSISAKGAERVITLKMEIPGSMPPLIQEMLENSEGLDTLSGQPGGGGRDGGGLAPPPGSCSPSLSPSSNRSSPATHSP
# Summary of the method: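 Reporter transcripts, measured by RT-PCR with fluorescent labeling and capillary electrophoresis after 24 h dosing, reflect activity of an exogenous human RARa–GAL4 fusion in transiently transfected HepG2. Fitted for increase relative to DMSO.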
# [7] = biological target: human Retinoic Acid Receptor gamma (RARg), RARG (gene 5916) (UniProt P13631); test: ATG_RARg_TRANS: Attagene TRANS-FACTORIAL HepG2 Assay for human Retinoic Acid Receptor gamma (RARg) (AID 2283009)
# Sequence of human Retinoic Acid Receptor gamma (RARg), RARG (gene 5916) (P13631 whole entry, looked up, the tested form may be a part): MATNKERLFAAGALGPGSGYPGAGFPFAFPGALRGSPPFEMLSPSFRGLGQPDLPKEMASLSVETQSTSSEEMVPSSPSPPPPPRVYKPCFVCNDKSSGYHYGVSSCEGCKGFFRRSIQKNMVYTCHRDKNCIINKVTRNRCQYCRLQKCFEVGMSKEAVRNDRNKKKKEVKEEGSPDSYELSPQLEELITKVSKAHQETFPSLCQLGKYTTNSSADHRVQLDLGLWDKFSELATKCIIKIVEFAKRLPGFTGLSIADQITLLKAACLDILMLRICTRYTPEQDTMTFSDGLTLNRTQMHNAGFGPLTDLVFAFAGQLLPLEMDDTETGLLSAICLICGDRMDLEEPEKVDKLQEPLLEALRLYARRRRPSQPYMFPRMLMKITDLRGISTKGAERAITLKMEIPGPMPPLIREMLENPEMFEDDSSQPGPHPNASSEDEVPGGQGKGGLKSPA
# Summary of the method: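 TRANS format measured activity of exogenous NR-GAL4 fusion (RARg) in transfected HepG2 liver cells after 24 h dosing. Induced reporter RNA was detected by RT-PCR/capillary electrophoresis fluorescence, analysed in the positive direction against DMSO.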
# [8] = biological target: human RAR-related Orphan Receptor beta (RORb), RORB (gene 6096) (UniProt Q92753); test: ATG_RORb_TRANS: Attagene TRANS-FACTORIAL HepG2 Assay for human RAR-related Orphan Receptor beta (RORb) (AID 2283010)
# Sequence of human RAR-related Orphan Receptor beta (RORb), RORB (gene 6096) (Q92753 whole entry, looked up, the tested form may be a part): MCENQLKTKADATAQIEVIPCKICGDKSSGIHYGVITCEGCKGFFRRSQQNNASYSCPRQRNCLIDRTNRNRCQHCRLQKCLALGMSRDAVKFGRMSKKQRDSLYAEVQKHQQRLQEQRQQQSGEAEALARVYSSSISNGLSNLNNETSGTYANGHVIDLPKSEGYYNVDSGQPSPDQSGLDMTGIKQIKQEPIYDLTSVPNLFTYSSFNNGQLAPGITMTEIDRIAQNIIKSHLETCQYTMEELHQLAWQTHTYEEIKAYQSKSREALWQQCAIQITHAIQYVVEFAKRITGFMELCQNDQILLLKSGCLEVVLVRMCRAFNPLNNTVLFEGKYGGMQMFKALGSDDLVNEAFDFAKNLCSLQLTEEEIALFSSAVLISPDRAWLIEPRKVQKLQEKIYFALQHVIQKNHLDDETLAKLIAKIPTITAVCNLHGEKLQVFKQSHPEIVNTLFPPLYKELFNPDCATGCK
# Summary of the method: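 Transfect HepG2 with multiple GAL4-UAS reporter transcription units; dose chemicals for 24 h; isolate RNA, reverse-transcribe and PCR-amplify reporter sequences; label, digest and resolve fragments by capillary electrophoresis; fit increases relative to DMSO.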
# [9] = biological target: Peroxisome proliferator-activated receptor gamma (Homo sapiens) (UniProt P37231); test: ATG_PPARg_TRANS: Attagene TRANS-FACTORIAL HepG2 Assay for human Peroxisome Proliferator-activated Receptor-gamma (PPARg) (AID 2283007)
# Sequence of Peroxisome proliferator-activated receptor gamma (Homo sapiens) (P37231 whole entry, looked up, the tested form may be a part): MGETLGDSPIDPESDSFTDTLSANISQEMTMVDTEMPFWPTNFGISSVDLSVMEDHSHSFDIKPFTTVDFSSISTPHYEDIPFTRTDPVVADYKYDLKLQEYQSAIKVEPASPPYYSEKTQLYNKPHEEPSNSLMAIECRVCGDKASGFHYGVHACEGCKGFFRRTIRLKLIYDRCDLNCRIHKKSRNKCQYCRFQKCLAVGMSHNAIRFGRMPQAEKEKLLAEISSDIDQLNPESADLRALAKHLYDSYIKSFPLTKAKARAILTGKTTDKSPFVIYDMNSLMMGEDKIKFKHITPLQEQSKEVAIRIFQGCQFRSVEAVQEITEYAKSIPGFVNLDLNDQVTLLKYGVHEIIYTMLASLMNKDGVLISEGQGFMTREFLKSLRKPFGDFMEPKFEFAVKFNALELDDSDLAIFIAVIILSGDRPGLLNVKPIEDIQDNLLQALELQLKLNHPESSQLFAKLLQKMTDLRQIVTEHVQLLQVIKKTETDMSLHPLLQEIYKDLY
# Summary of the method: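 Read-out: reporter mRNA induction, detected by fluorescence after RT-PCR and capillary electrophoresis. Transiently transfected human HepG2 liver cells carrying a chimeric NR-Gal4 construct were dosed for 24 h; activity was fitted upward relative to DMSO.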
smiles,measurement,setting,value
O=C=NC1CCC(CC2CCC(N=C=O)CC2)CC1 (stereo unspecified),outcome,[1],inactive
same,outcome,[2],inactive
same,AC50,[3],23.2 µM (active)
same,outcome,[4],inactive
same,outcome,[5],inactive
C=CC[N+](C)(C)CC=C,outcome,[1],inactive
same,outcome,[6],inactive
same,outcome,[4],inactive
same,outcome,[7],inactive
same,outcome,[8],inactive
CO[Si](C)(OC)c1ccccc1,outcome,[1],inactive
same,outcome,[9],inactive
same,AC50,[4],2.73 µM (active)
same,outcome,[8],inactive
COc1ccc(Nc2ccccc2)c(C)c1,outcome,[1],inactive
same,AC50,[9],31.5 µM (active)
same,AC50,[4],11.1 µM (active)
CCN(CC)c1ccc2c(-c3ccccc3C(=O)O)c3ccc(=[N+](CC)CC)cc-3oc2c1,outcome,[1],inactive
same,AC50,[9],30.4 µM (active)
same,AC50,[4],0.335 µM (active)
C=C(C)[C@@H]1CCC2=CC(=O)C[C@@H](C)[C@]2(C)C1,outcome,[1],inactive
same,outcome,[9],inactive
same,outcome,[4],inactive
CC(C)=CCC/C(C)=C/COC=O,outcome,[1],inactive
same,outcome,[9],inactive
same,outcome,[4],inactive
CSc1nc(NC2CC2)nc(NC(C)(C)C)n1,outcome,[1],inactive
same,AC50,[9],31.9 µM (active)
same,AC50,[4],1.05 µM (active)
COC(C(=O)O)c1ccccc1 (stereo unspecified),outcome,[1],inactive
same,outcome,[9],inactive
same,outcome,[4],inactive
CC(C)(Oc1ccc(CCNC(=O)c2ccc(Cl)cc2)cc1)C(=O)O,AC50,[1],79.4 µM (active)
same,AC50,[9],27.6 µM (active)
same,outcome,[4],inactive
Cc1c(Cl)c(=O)oc2cc(O)ccc12,outcome,[1],inactive
same,AC50,[9],100 µM (active)
same,outcome,[4],inactive
OCCCCCO,outcome,[1],inactive
same,outcome,[9],inactive
same,outcome,[4],inactive
CNC(=O)Oc1ccc2c(c1)[C@]1(C)CCN(C)[C@@H]1N2C,outcome,[1],inactive
same,outcome,[9],inactive
same,outcome,[4],inactive
CC(=O)O[C@H](CC(=O)[O-])C[N+](C)(C)C,outcome,[1],inactive
same,outcome,[9],inactive
Nc1cccc(S(=O)(=O)c2cccc(N)c2)c1,outcome,[1],inactive
same,outcome,[9],inactive
same,outcome,[4],inactive
same,outcome,[8],inactive
Cc1ccc(O)c(C(C)(C)C)c1,outcome,[1],inactive
same,AC50,[2],33.7 µM (active)
same,AC50,[3],15.1 µM (active)
same,AC50,[4],19.1 µM (active)
same,outcome,[8],inactive
CCCOCC(C)O (stereo unspecified),outcome,[1],inactive
same,outcome,[9],inactive
same,outcome,[4],inactive
same,outcome,[8],inactive
C[Si](O[Si](C)(C)C)O[Si](C)(C)C,outcome,[1],inactive
same,outcome,[9],inactive
same,outcome,[4],inactive
CC(=O)c1c(C)cc(C(C)(C)C)cc1C,outcome,[1],inactive
same,outcome,[6],inactive
same,outcome,[9],inactive
same,outcome,[4],inactive
same,outcome,[7],inactive
[Ca+2],outcome,[1],inactive
same,outcome,[6],inactive
same,outcome,[4],inactive
same,outcome,[5],inactive
CC(=O)OCCC(C)CC(C)(C)C (stereo unspecified),outcome,[1],inactive
same,outcome,[2],inactive
same,outcome,[3],inactive
same,outcome,[4],inactive
same,outcome,[8],inactive
